Calls of active or inactive are those of the source.

Experiment [1] has as its target Albumin (Bos taurus) (UniProt P02769). Put plainly: compounds binding labelled BSA control protein – biochemical, small-molecule microarray, Alexa647 label, 635/667 nm fluorescence, artefact control for SMM control protein annotation, profiling panel (AID 1118).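 Note: score merges 667 nm emission intensity and signal-to-noise per printed compound spot.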 As to conditions: BSA-A647 binding, fluorescence 635 nm, higher = more signal.
The nature of experiment [2]: probe aXIP binding to arrayed compounds – biochemical, NeuroSMM set, 635/667 nm fluorescence, primary screen (AID 1119).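 Note: probe is the protein aXip251-270 applied at 1 µg/mL to compound-printed slides; binding of probe to printed compounds measured as 667 nm fluorescence plus signal to noise.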 As to conditions: small-molecule microarray, higher = more signal, called active from +8 up or from −8 down.
Experiment [3] in a line: probe aNOTCH3 binding on compound microarray – biochemical, small-molecule microarray, 635/667 nm fluorescence, primary screen (AID 1120).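 Note: probe is a biotin-tagged antibody raised against NOTCH3 rather than NOTCH3 protein; score merges spot fluorescence near 667 nm with spot signal to noise.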 As to conditions: higher = more signal.
Experiment [4] in a line: probe aNOTCH2 binding on compound microarray – biochemical, small-molecule microarray, 635/667 nm fluorescence, primary screen (AID 1121).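 Note: score merges feature fluorescence read at 667 nm with its signal to noise.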 Particulars: higher = more signal.
Experiment [5] has as its target Carbonic anhydrase 2 (Homo sapiens) (UniProt P00918). The experiment can be described thus: compounds binding carbonic anhydrase 2 – biochemical, small-molecule microarray, Alexa647-labelled CAII, profiling panel (AID 1122). Particulars: CAII-A647 binding fluorescence, higher = more signal.
Experiment [6] can be described thus: COS7 lysate on small-molecule microarray, probe aHis, 635 nm (AID 1123).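 Note: z-score combines 667nm fluorescence intensity with signal-to-noise per printed compound spot.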 Particulars: COS7 cell lysate, fluorescence, higher = more signal.
Experiment [7] is described as follows: probe aLAP1 signal on lysate-treated microarray – cell lysate, small-molecule microarray, COS7 lysate, primary screen (AID 1124).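 Note: lysate comes from COS7 cells expressing LAP1 and is applied at 0.3 µg/mL; score merges spot fluorescence near 667 nm with signal-to-noise over triplicate slides.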 As to conditions: probe aLAP1, fluorescence, higher = more signal.
For experiment [8], the system named is Sam68 (KHDRBS1). The experiment can be described thus: compounds binding KHDRBS1 protein – biochemical, small-molecule microarray, 635 nm fluorescence, primary screen (AID 1125).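 Note: score merges 667 nm channel intensity with signal to noise over triplicate slides.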 As to conditions: higher = more signal.
The test system of experiment [9] is Chordin-like protein 2 (CHRDL2). The experiment can be described thus: compounds binding chordin-like 2 – biochemical, small-molecule microarray, 635 nm fluorescence, primary screen (AID 1126).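 Note: printed compound slides probed with Chrdl2 protein at 4 µg/mL for 1 h at 4 C; score merges 667 nm emission intensity with signal to noise over three replicate slides.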 Particulars: fluorescence 635 nm, higher = more signal.
The target of experiment [10] is Concanavalin-A (Canavalia ensiformis) (UniProt P02866). Put plainly: compounds binding concanavalin A lectin – biochemical, small-molecule microarray, Alexa647 label, 635 nm, artefact control for SMM control protein annotation, primary screen (AID 1127).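 Note: z combines 667 nm emission intensity with signal-to-noise across three replicate slides.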 Particulars: ConA-A647 binding fluorescence, higher = more signal.
Experiment [11] can be described thus: compounds binding Alexa647 anti-His antibody – biochemical, small-molecule microarray, 635 nm fluorescence, artefact control for SMM control protein annotation, primary screen (AID 1128).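 Note: score merges feature fluorescence with signal-to-noise for each printed compound spot.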 As to conditions: higher = more signal.
Experiment [12] deals with Human papillomavirus type 1a E7 protein (residues 1-88). The experiment can be described thus: HPV1a E7 small-molecule binders, primary screen, biochemical, small-molecule microarray, residues 1-88, 635 nm (AID 1129). As to conditions: small-molecule microarray binding, fluorescence 635 nm; higher = more signal.
The target of experiment [13] is Focal adhesion kinase 1 (Homo sapiens) (UniProt Q05397). The experiment can be described thus: PTK2 protein binding on printed compound slides – biochemical, small-molecule microarray, 635/667 nm fluorescence, BSA, DTT, primary screen (AID 1130).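 Note: composite of spot emission at 667 nm and signal to noise over triplicate slides.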 As to conditions: 635 nm fluorescence, higher = more signal.
Experiment [14] has as its system Fibrinogen (Alexa647-labelled). The experiment can be described thus: Alexa647-fibrinogen binding to printed small molecules – biochemical, small-molecule microarray, 635/667 nm fluorescence, artefact control for SMM control-protein annotation, profiling panel (AID 1131).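 Note: z-score merges 667 nm fluorescence with per-spot signal-to-noise over triplicate slides.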 Particulars: fibrinogen-A647 binding fluorescence, higher = more signal.
In experiment [15] the target is Follistatin (Homo sapiens) (UniProt P19883). The experiment can be described thus: FST protein binding to printed compounds – biochemical, small-molecule microarray, 635/667 nm fluorescence, primary screen (AID 1132). As to conditions: 635 nm fluorescence, higher = more signal.
The target in experiment [16] is Fibroblast growth factor 2 (Homo sapiens) (UniProt P09038). Put plainly: basic fibroblast growth factor binding to printed compounds – biochemical, small-molecule microarray, 635/667 nm fluorescence, primary screen (AID 1133). As to conditions: FGF2, fluorescence 635/667, higher = more signal.
Experiment [17] in a line: JC-1 mitochondrial potential readout, lung cancer cells – cell-based, A549, JC-1 fluorescence, basal, 24 h, 100 nL, profiling panel (AID 1138).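 Note: A549 lung adenocarcinoma cells under basal conditions with no added stimulus; test concentration not given here.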 As to conditions: higher = more signal.
In experiment [18] the test system is Lefty1. The experiment can be described thus: Lefty1 protein binding to printed compounds – biochemical, small-molecule microarray, 635/667 nm fluorescence, primary screen (AID 1139). Particulars: fluorescence 635/667, higher = more signal.
The test system of experiment [19] is wheat germ agglutinin (Triticum aestivum), Alexa647-labelled. Put plainly: Alexa647-WGA lectin binding to printed small molecules – biochemical, small-molecule microarray, 635/667 nm fluorescence, artefact control for SMM control-protein annotation, profiling panel (AID 1140).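 Note: score merges 667 nm feature emission with signal to noise over triplicate slides.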 As to conditions: WGA-A647 binding, 635 nm fluorescence, higher = more signal.
The target of experiment [20] is Luciferin 4-monooxygenase (Photinus pyralis) (UniProt P08659). Put plainly: inhibition of purified Photinus pyralis luciferase – biochemical, luminescence, purified enzyme, 2006 set, primary screen (AID 1141).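 Note: cell-free assay with purified firefly luciferase at 100 ng per well in PBS; test concentration not given here.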 As to conditions: purified firefly luciferase, SteadyGlo luminescence, 30 min; higher = more signal, called active from +8 up or from −8 down.
Luciferin 4-monooxygenase (Photinus pyralis), sequence (P08659 whole entry, looked up): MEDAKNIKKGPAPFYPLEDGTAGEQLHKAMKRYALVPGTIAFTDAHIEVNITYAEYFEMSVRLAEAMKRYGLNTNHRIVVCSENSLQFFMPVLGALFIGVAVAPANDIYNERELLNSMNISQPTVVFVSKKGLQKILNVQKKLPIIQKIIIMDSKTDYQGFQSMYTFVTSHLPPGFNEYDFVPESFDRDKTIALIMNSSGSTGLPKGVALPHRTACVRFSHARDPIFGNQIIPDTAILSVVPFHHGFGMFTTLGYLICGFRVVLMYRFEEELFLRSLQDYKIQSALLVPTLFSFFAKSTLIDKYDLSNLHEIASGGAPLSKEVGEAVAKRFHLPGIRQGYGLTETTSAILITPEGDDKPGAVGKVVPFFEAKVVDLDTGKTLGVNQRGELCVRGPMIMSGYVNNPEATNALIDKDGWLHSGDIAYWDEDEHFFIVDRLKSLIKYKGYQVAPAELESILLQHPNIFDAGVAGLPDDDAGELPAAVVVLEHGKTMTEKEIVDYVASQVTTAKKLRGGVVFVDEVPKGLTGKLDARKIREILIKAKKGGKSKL

Focal adhesion kinase 1 (Homo sapiens), sequence (Q05397 whole entry, looked up): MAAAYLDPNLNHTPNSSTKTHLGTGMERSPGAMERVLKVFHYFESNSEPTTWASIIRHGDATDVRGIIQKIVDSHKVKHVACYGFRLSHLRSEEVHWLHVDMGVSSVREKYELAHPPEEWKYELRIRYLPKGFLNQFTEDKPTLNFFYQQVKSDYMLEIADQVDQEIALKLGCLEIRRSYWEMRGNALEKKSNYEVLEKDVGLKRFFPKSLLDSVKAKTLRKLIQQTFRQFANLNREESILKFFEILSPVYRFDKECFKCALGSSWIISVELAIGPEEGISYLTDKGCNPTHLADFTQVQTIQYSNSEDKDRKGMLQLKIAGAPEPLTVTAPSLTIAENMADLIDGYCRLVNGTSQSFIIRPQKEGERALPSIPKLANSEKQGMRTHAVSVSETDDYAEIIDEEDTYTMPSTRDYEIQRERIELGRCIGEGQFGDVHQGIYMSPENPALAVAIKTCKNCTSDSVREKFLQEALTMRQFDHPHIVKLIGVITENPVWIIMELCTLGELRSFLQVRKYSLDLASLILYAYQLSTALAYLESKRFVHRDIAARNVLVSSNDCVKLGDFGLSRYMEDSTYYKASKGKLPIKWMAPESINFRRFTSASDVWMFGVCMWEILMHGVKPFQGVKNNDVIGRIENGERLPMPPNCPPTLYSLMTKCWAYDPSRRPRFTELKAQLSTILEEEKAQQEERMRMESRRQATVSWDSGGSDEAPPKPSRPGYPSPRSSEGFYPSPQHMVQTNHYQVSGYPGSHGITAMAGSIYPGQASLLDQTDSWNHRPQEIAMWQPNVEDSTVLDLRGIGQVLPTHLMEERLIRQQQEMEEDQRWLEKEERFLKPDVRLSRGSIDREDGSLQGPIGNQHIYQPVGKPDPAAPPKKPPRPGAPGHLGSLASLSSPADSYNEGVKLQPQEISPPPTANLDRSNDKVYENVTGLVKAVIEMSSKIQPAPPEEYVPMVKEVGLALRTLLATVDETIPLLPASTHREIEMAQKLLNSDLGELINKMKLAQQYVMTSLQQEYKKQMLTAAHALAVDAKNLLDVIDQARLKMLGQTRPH
Fibroblast growth factor 2 (Homo sapiens), sequence (P09038 whole entry, looked up): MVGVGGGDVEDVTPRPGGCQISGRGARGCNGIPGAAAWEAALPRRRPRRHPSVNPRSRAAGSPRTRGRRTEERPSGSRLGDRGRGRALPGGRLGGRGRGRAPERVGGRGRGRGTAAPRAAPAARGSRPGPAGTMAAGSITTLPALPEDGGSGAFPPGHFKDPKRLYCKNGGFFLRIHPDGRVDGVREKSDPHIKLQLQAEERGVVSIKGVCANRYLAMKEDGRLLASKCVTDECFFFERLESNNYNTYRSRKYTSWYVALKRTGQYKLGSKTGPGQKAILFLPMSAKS
Albumin (Bos taurus), sequence (P02769 whole entry, looked up): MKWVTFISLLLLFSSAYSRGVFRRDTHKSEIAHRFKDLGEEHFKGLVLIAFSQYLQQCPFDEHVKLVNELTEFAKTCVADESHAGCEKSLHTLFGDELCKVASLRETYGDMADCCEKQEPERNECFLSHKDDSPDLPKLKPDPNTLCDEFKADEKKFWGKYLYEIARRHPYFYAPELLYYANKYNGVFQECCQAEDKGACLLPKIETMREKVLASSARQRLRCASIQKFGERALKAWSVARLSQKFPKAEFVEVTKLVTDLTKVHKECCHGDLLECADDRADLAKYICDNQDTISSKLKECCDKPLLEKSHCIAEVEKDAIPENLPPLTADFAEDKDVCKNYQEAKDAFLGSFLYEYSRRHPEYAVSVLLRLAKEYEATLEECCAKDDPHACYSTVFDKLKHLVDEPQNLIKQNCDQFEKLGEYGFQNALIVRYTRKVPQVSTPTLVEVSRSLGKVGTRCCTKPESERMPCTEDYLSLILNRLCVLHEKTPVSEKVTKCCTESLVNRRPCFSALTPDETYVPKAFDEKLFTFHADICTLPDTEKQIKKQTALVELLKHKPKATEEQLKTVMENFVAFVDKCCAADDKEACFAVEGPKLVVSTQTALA
Follistatin (Homo sapiens), sequence (P19883 whole entry, looked up): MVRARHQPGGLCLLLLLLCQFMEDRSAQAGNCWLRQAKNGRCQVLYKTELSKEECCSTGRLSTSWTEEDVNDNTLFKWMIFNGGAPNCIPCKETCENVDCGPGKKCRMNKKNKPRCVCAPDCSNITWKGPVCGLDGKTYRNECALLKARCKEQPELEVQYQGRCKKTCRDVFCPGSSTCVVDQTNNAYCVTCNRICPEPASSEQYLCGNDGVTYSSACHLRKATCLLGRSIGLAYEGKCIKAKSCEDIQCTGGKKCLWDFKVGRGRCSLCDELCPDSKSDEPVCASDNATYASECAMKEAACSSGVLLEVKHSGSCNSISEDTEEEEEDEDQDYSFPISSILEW
Concanavalin-A (Canavalia ensiformis), sequence (P02866 whole entry, looked up): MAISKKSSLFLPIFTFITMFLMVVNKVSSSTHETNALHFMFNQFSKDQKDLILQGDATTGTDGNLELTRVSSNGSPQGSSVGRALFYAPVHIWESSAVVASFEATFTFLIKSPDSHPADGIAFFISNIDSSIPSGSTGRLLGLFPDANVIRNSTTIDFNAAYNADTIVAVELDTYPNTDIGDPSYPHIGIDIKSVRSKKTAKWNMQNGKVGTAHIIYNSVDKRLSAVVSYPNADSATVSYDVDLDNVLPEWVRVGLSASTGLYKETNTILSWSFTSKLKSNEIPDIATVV

As for `Cc1ccc(S[C@]2(C(=O)NC3CC3)CC(=O)N(C(C)C)[C@@H]2c2ccc(CO)cc2I)cc1`, the composite z-score in [1] is 0.899; in experiment [3] it was -0.364; in [4], -0.2; in [5], 0.7; in experiment [6], 1.16; in experiment [7] it was 0.048. The composite z-score in [8] is 0.238; in experiment [9], -1.06; in experiment [10], 0.0412; in experiment [11], 1.49; in experiment [12], 0.882; in [13] it was 0.411. The composite z-score in experiment [14] is -0.36; in experiment [15], 0.536; in [16], -0.471; in experiment [18], 0.303; in experiment [19], 0.969. For the same compound, in [2], the composite Z-score is -0.6 (inactive). In addition, the z-score is 0.51 in [17] and 1.29 (inactive) in [20].

In the case of `CCCCC(O)C1C=CC2C(=O)N(c3ccccc3)C(=O)C2N1Nc1ccccc1` (stereo not given), the composite z-score is 0.901 in experiment [1]; 0.0248 in experiment [3]; -0.0596 in [4]; 0.0784 in [5]; 2.59 in experiment [6]; -0.0672 in experiment [7]. Further, the composite z-score was 0.576 in experiment [8]; -1.17 in experiment [9]; 0.557 in experiment [10]; 0.781 in experiment [11]; 1.14 in experiment [12]; 0.438 in [13]. In addition, the composite z-score was 0.543 in [14]; -0.0278 in experiment [15]; -1.26 in experiment [16]; 0.173 in experiment [18]; 1.17 in experiment [19]. For the same compound, the composite Z-score in experiment [2] is -0.539 (inactive). In addition, the z-score in experiment [17] is 0.656; in [20] it was 0.438 (inactive).

`COCCOC(=O)N1C(=O)[C@@]2(c3cc(C#CCC(C(=O)OC)C(=O)OC)ccc31)[C@H](C(=O)Nc1nc3ccccc3s1)[C@H]1C(=O)O[C@H](c3ccccc3)[C@H](c3ccccc3)N1[C@@H]2c1ccc(OCCO)cc1`: the composite z-score was -0.978 in [1]; 0.414 in experiment [3]; 0.0328 in [4]; 0.487 in experiment [5]; 1.24 in experiment [6]; 0.705 in [7]. The composite z-score worked out at 1.29 in experiment [8]; 1.32 in experiment [9]; 1.18 in experiment [10]; 2.33 in experiment [11]; 0.988 in experiment [12]; 0.35 in experiment [13]. Besides, the composite z-score in [14] worked out at 0.746; in experiment [15], 1.39; in experiment [16] it was 1.79; in [18] it was 1.64; in [19], 0.44. In [2], the composite Z-score was 1.21 (inactive). The z-score was -2.33 in experiment [17] and -4.07 (inactive) in [20].

As for `CC1CC/C=C\[C@H]2OC34C=CCN(c5ccc6ccccc6c5)C(=O)[C@H]3N(C(C)CO)C(=O)[C@@H]4C2C(=O)O1` (stereo not given in full), the composite z-score in experiment [1] was -0.333; in experiment [3] it was -0.226; in [4], -0.181; in [5], 0.725; in experiment [6] it was -0.976; in [7], 0.105. In addition, the composite z-score is -0.849 in experiment [8]; -0.837 in [9]; -0.654 in experiment [10]; 0.0166 in experiment [11]; -1.72 in [12]; -0.785 in [13]. The composite z-score in [14] is -1.17; in experiment [15], -0.69; in experiment [16], -0.911; in experiment [18] it was -0.546; in [19], -0.946. In addition, the composite Z-score in experiment [2] was -0.105 (inactive). Moreover, the z-score in [17] is 0.838; in [20], -1.2 (inactive).

As for `COC(=O)[C@]1(CCC(=O)OC(C)(C)C)N=C(c2ccc(OCCCO)cc2)O[C@@H]1c1ccccc1N=[N+]=[N-]`, the composite z-score in experiment [1] is -0.257; in experiment [3], -0.122; in experiment [4], -0.0618; in experiment [5] it was 0.589; in experiment [6], 1.63; in experiment [7] it was 0.254. Also, the composite z-score in experiment [8] was 0.68; in experiment [9] it was -0.444; in experiment [10], 0.589; in experiment [11] it was 0.477; in [12], 0.993; in experiment [13], -0.212. Further, the composite z-score in [14] is -0.306; in experiment [15], 1.29; in experiment [16], 0.626; in experiment [18], -0.0341; in experiment [19], 0.658. Besides, the composite Z-score in experiment [2] was 0.62 (inactive). For the same compound, the figures for the z-score in experiment [17] and in [20] were 1.3 and -6.42 (inactive), respectively.

Values taken from PubChem BioAssay.
